Results on 15 compounds are retold here after PubChem BioAssay (NCATS).

Results filed as inconclusive are left out. Calls of active or inactive are those of the source. Unless noted, the call rests on the fitted dose curve; in most records, active means well fitted inhibition curve with a large enough effect; inconclusive means small, poorly fitted or top-dose-only effect; inactive means flat fitted curve, though single readings scatter.

Experiment [1] can be described thus: qHTS drug screen for cell cycle checkpoint inhibitors in PARPi-resistant BRCA-mutant ovarian cancer cell lines. (AID 1963452; calls by dose curve). The note with it: PEO1/OlaR viability, CellTiter-Glo luminescence, 96 h; for Z-AUC: stronger effect = lower value. Summed up:
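PEO1, PEO4 and PEO1/OlaR ovarian cancer cells, 600 per well, exposed 96 h at 37C to a dilution series. Viability read by CellTiter-Glo luminescence, normalized to DMSO and empty wells; activity summarized as Z-AUC.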
(In qHTS, concentration-response curves come from the screen itself.)

The nature of experiment [2]: qHTS profiling for inhibitors of Plasmodium falciparum proliferation (AID 504749).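 On activity, negative = inhibition: 0% = DMSO vehicle and full inhibition = artemisinin control.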 On all read-outs here: nearly all actives have a fitted effect of over 60% in size. The note with it: P. falciparum in erythrocytes, SYBR Green DNA, 72 h; for activity, negative = inhibition: at 28.7 µM (top of the series). Summed up: (§1)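 SYBR Green fluorescence (ex 485 nm, em 535 nm) reports parasite DNA after 72 h compound exposure of infected red cells at 0.3% parasitemia, 2.5% hematocrit; signal normalized to 0.29 uM artemisinin and vehicle wells.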

In a further experiment the test system is 3D7. The description is as above. The note with it: P. falciparum in erythrocytes, SYBR Green DNA, 72 h; series mostly up to 28.7 µM. Summed up:
as §1

A further experiment deals with 7G8. The experiment is described as above. The note with it: P. falciparum in erythrocytes, SYBR Green DNA, 72 h; series mostly up to 28.7 µM. The procedure, abridged: as §1
A further experiment has as its system AA1029. The experiment is described as above. The conditions noted are these: P. falciparum in erythrocytes, SYBR Green DNA, 72 h; series mostly up to 28.7 µM. Summed up:
as §1

The next experiment relates to AS120. Described as above. The conditions noted are these: P. falciparum in erythrocytes, SYBR Green DNA, 72 h; series mostly up to 28.7 µM. Summed up: as §1
For a further experiment, the system named is ATS189. The description is as above. The note with it: P. falciparum in erythrocytes, SYBR Green DNA, 72 h; series mostly up to 28.7 µM. The procedure, abridged: as §1
In another experiment the test system is ATS95. The description is as above. The conditions noted are these: P. falciparum in erythrocytes, SYBR Green DNA, 72 h; series mostly up to 28.7 µM. Summed up: as §1
Another experiment has as its system C2A. The experiment is described as above. The conditions noted are these: P. falciparum in erythrocytes, SYBR Green DNA, 72 h; series mostly up to 28.7 µM. Summed up: as §1
The subject of a further experiment is CP185. The experiment is described as above. The note with it: P. falciparum in erythrocytes, SYBR Green DNA, 72 h; series mostly up to 28.7 µM. Summed up: as §1
In another experiment the test system is CP191. The experiment is described as above. The note with it: P. falciparum in erythrocytes, SYBR Green DNA, 72 h; series mostly up to 28.7 µM. Summed up: as §1
The next experiment deals with CP192. The description is as above. The conditions noted are these: P. falciparum in erythrocytes, SYBR Green DNA, 72 h; series mostly up to 28.7 µM. The procedure, abridged:
as §1

The next experiment relates to CP194. The description is as above. The conditions noted are these: P. falciparum in erythrocytes, SYBR Green DNA, 72 h; series mostly up to 28.7 µM. The procedure, abridged:
as §1

For a further experiment, the system named is CP201. The description is as above. The note with it: P. falciparum in erythrocytes, SYBR Green DNA, 72 h; series mostly up to 28.7 µM. Summed up:
as §1

The next experiment has as its system CP203. The description is as above. The conditions noted are these: P. falciparum in erythrocytes, SYBR Green DNA, 72 h; series mostly up to 28.7 µM. Summed up:
as §1

A further experiment deals with CP211. Described as above. The conditions noted are these: P. falciparum in erythrocytes, SYBR Green DNA, 72 h; series mostly up to 28.7 µM. The procedure, abridged: as §1
The mark [3] stands for this setting: measured here: PEO1 parental Z-AUC.
Potency means the concentration at half of the fitted maximal effect.

With `CON(C)C(=O)N1N=C(c2cc(F)ccc2F)S[C@@]1(CCCN)c1ccccc1`, in experiment [1], the Potency was 8.7 nM (active). Moreover, the values for the Z-AUC in experiment [1] (setting [3]) and in experiment [1] (measured here: PEO4 Z-AUC) were -2.66 and -2.54, respectively.

As to `CCS(=O)(=O)N1CCC([C@@H](C)n2c(C)c(C(=O)NCc3c(OC)cc(C)[nH]c3=O)c3ccccc32)CC1`, the Z-AUC is -0.188 (inactive) in experiment [1], 0.682 in [1] (setting [3]) and -0.124 in experiment [1] (measured here: PEO4 Z-AUC).

In the case of `CCOC(=O)c1ccnc(CNCC(=O)N(CC)CCN(C)C)c1`, the Z-AUC was 1.38 (inactive) in experiment [1], 0.751 in experiment [1] (setting [3]) and 0.779 in [1] (measured here: PEO4 Z-AUC).

Consider `Cc1cn([C@H]2C[C@H](O)[C@@H](CO)O2)c(=O)[nH]c1=O`, for which the activity, negative = inhibition was 4.1% (inactive) in experiment [2] (parasite line A) and -3.41% (inactive) in experiment [2] (parasite line B). Further, the Potency entry in the experiment on 3D7, in the experiment on 7G8, in the experiment on AA1029, in the experiment on AS120, with ATS189 and in the experiment with ATS95 was “inactive” each time. In addition, the Potency result with C2A, in the experiment with CP185, with CP191, in the experiment with CP192, in the experiment with CP194 and in the experiment with CP201 was “inactive” throughout. Also, the Potency entry in the experiment on CP203 and in the experiment with CP211 was “inactive” each time.

`O=C(NC[C@H](O)CN1CCc2ccccc2C1)c1cc(NC2COC2)ncn1`: the Z-AUC is 0.421 (inactive) in experiment [1], 0.62 in experiment [1] (setting [3]) and 0.347 in experiment [1] (measured here: PEO4 Z-AUC).

As to `NS(=O)(=O)NCCNc1nonc1C(=Nc1ccc(F)c(Br)c1)NO`, the results for the Z-AUC in experiment [1], in experiment [1] (setting [3]) and in experiment [1] (measured here: PEO4 Z-AUC) were 1.03 (inactive), 0.698 and 1.08, respectively.

As to `Cc1cc(Nc2ncc(Cl)c(Nc3ccccc3S(=O)(=O)C(C)C)n2)c(OC(C)C)cc1C1CCNCC1`, the results for the Z-AUC in experiment [1], in [1] (setting [3]) and in experiment [1] (measured here: PEO4 Z-AUC) were -1.77 (inactive), -0.797 and -0.548, respectively.

As to `NC1CCC(N[C@@H]2C[C@H]2c2ccccc2)CC1` (some centres not stated), the Z-AUC in [1] was -1.43 (inactive); in [1] (setting [3]), -0.571; in [1] (measured here: PEO4 Z-AUC), -0.668.

On to `Cc1cc(C)cc(NC(=O)Cc2ccc(OC(C)(C)C(=O)O)cc2)c1`, for which the results for the Z-AUC in [1], in experiment [1] (setting [3]) and in [1] (measured here: PEO4 Z-AUC) were -0.433 (inactive), -0.359 and -0.00799, respectively.

For `CC(=O)c1cnc2ccc(-c3cc(Cl)c(O)c(Cl)c3)nc2c1NC1CCC(CN(C)C)CC1` (configuration not stated), in [1], the Potency is 252 nM (active). Moreover, the Z-AUC in experiment [1] (setting [3]) is -1.7; in experiment [1] (measured here: PEO4 Z-AUC) it was -1.3.

Take `OC[C@H]1O[C@@H](Oc2cc(O)cc(/C=C/c3ccc(O)cc3)c2)[C@H](O)[C@@H](O)[C@@H]1O`: the Z-AUC was 1.9 (inactive) in experiment [1], 1.63 in experiment [1] (setting [3]) and 1.47 in experiment [1] (measured here: PEO4 Z-AUC).

Take `COC(=O)[C@H]1[C@H]2C[C@@H]3c4[nH]c5ccccc5c4CCN3C[C@H]2C[C@@H](OC(=O)c2cc(OC)c(OC)c(OC)c2)[C@@H]1OC`: the Potency in experiment [2] (parasite line A) is 355 nM (active); in experiment [2] (parasite line B), 631 nM (active); with 3D7, 891 nM (active); in the experiment on 7G8 it was 50.1 nM (active); in the experiment on AA1029, 282 nM (active); with AS120, 199 nM (active). Moreover, the Potency was 708 nM (active) in the experiment with ATS189; 398 nM (active) with ATS95; 282 nM (active) in the experiment on C2A; 398 nM (active) with CP185; 398 nM (active) in the experiment on CP191; 338 nM (active) in the experiment on CP192. Moreover, the Potency in the experiment with CP194 is 536 nM (active); in the experiment on CP201 it was 849 nM (active); with CP203, 536 nM (active); with CP211 it was 601 nM (active).

With `OC[C@H]1O[C@@H](n2cnc3c2NC=NC[C@H]3O)C[C@@H]1O`, the Z-AUC in experiment [1] is -0.043 (inactive); in experiment [1] (setting [3]), 0.0818; in experiment [1] (measured here: PEO4 Z-AUC), 0.0721.

Take `COC(F)(F)C(Cl)Cl`: the activity, negative = inhibition in experiment [2] (parasite line A) is 16.9% (inactive); in experiment [2] (parasite line B), -4.97% (inactive). The Potency entry with 3D7, in the experiment on 7G8, in the experiment with AA1029, in the experiment on AS120, in the experiment on ATS189 and with ATS95 was “inactive” in each case. The Potency entry in the experiment with C2A, in the experiment on CP185, in the experiment with CP191, in the experiment on CP192, in the experiment on CP194 and in the experiment on CP201 was “inactive” each time. Besides, the Potency result in the experiment with CP203 and in the experiment on CP211 was “inactive” throughout.

With `CCOC(=O)C1=CC2(CC)CCCN3CCc4c(n1c1ccccc41)C32` (configuration not stated), the Potency in [2] (parasite line A) was 11200 nM (active); in experiment [2] (parasite line B) it was 7940 nM (active); with 3D7 it was 8910 nM (active); in the experiment with 7G8 it was 5620 nM (active); with AA1029, 11200 nM (active); in the experiment on AS120, 11200 nM (active). The Potency was 8910 nM (active) in the experiment with ATS189; 11200 nM (active) in the experiment with ATS95; 10000 nM (active) with C2A; 8910 nM (active) in the experiment with CP185; 8910 nM (active) with CP191.
